Records with an inconclusive call do not appear. The source made the active and inactive calls. Unless noted, calls follow the shape of the dose curve; as a rule, active = well fitted curve in the direction sought with a large enough effect in the repeat runs; inconclusive = weak or mixed curves; inactive = no such curve, though single readings can be large; an effect the other way counts as inactive or inconclusive.
Columns and labels:
[1] = A CellTox Green Cytotoxicity Assay to monitor cytotoxicity in HepG2 cells - 24 hour (AID 1224878); also: nearly all actives have a fitted effect of over 45% in size
Outline: (§1)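 Using 1536-well format, dye-containing HepG2 suspension was seeded, allowed 5 h at 37 C/5% CO2, dosed by pintool with compounds, positive and negative controls, and imaged for fluorescence across 40 h.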

[2] = A CellTox Green Cytotoxicity Assay to monitor cytotoxicity in HepG2 cells - 40 hour (AID 1224879); also: nearly all actives have a fitted effect of over 40% in size
Outline: as §1

[3] = qHTS RealTime-Glo MT Cell Viability Assay in HEK293 cells - 0 hour (AID 1224880); also: top concentration of the series differs between compounds; nearly all actives have a fitted effect of over 45% in size
Outline: (§2)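 Viable HEK293 cells reduce a cell-permeant prosubstrate; the product diffuses out and is consumed by NanoLuc in the medium to give light. Compounds went in after a 5 h incubation and plates were read over the treatment course.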

[4] = A CellTox Green Cytotoxicity Assay to monitor cytotoxicity in HEK293 cells - 32 hour (AID 1224881); also: nearly all actives have a fitted effect of over 40% in size
Outline: (§3)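 Fluorescence intensity, read at 0, 8, 16, 24, 32 and 40 h of compound treatment, reflected dye binding to DNA of dead HEK293 cells; compounds (23 nL, DMSO) were added 5 h after plating cells with reagent.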

[5] = A CellTox Green Cytotoxicity Assay to monitor cytotoxicity in HepG2 cells - 0 hour (AID 1224882); also: nearly all actives have a fitted effect of over 35% in size
Outline: as §1

[6] = A CellTox Green Cytotoxicity Assay to monitor cytotoxicity in HepG2 cells - 32 hour (AID 1224883); also: nearly all actives have a fitted effect of over 50% in size
Outline: as §1

[7] = A CellTox Green Cytotoxicity Assay to monitor cytotoxicity in HEK293 cells - 8 hour (AID 1224884); also: nearly all actives have a fitted effect of over 35% in size
Outline: as §3

[8] = qHTS RealTime-Glo MT Cell Viability Assay in HepG2 cells - 16 hour (AID 1224885); also: nearly all actives have a fitted effect of over 50% in size
Outline: (§4)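 qHTS, HepG2, 600 cells/well, RealTime-Glo (NanoLuc + prosubstrate) added with cells; 5 h preincubation; DMSO compound addition; 37 C; luminescence at 0/8/16/24/32/40 h.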

[9] = qHTS RealTime-Glo MT Cell Viability Assay in HEK293 cells - 24 hour (AID 1224886); also: top concentration of the series differs between compounds; nearly all actives have a fitted effect of over 50% in size
Outline: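 Assay medium contained NanoLuc luciferase plus cell-permeant prosubstrate, added with HEK293 cells at 600 cells/well. After 5 h at 37 C/5% CO2 compounds were added; plates stayed at 37 C for 40 h with serial luminescence reads.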

[10] = qHTS RealTime-Glo MT Cell Viability Assay in HEK293 cells - 8 hour (AID 1224887); also: top concentration of the series differs between compounds; nearly all actives have a fitted effect of over 50% in size
Outline: as §2

[11] = A CellTox Green Cytotoxicity Assay to monitor cytotoxicity in HEK293 cells - 16 hour (AID 1224888); also: nearly all actives have a fitted effect of over 35% in size
Outline: as §3

[12] = qHTS RealTime-Glo MT Cell Viability Assay in HepG2 cells - 0 hour (AID 1224889); also: nearly all actives have a fitted effect of over 50% in size
Outline: as §4

[13] = A CellTox Green Cytotoxicity Assay to monitor cytotoxicity in HepG2 cells - 8 hour (AID 1224890); also: nearly all actives have a fitted effect of over 45% in size
Outline: as §1

[14] = qHTS assay to identify small molecule antagonists of the estrogen receptor alpha (ER-alpha) signaling pathway using the BG1 cell line in the presence of 0.1 nM 17-beta-estradiol - cell viability counter screen (AID 1259241); also: nearly all actives have a fitted effect of over 40% in size
Outline: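 VM7Luc4E2 cells (endogenous ER-alpha, 4×ERE-luciferase), hormone-starved 5 days in charcoal-stripped FBS, were treated with compounds plus 0.1 nM 17beta-estradiol for 22 hr at 37C; viability read in same wells as CellTiter-Fluor live-cell protease fluorescence.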

[15] = qHTS assay to identify small molecule antagonists of the androgen receptor (AR) signaling pathway using the MDA cell line in the presence of 0.5 nM R1881 - cell viability counter screen (AID 1259242); also: nearly all actives have a fitted effect of over 45% in size
Outline: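 Viability of MDA-kb2 cells was multiplexed with the luciferase AR readout; after 16 hr with compounds and R1881 at 0.5 nM final, CellTiter-Fluor fluorescence was recorded.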

[16] = qHTS assay to identify small molecule HDAC inhibitors (AID 1259364)
Outline: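 Read-out: luminescence of HDAC-Glo I/II reagent, 30 min RT, reflecting class I/II deacetylase activity in whole HCT-116 cells pre-exposed 2 h to DMSO-dissolved compounds.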

[17] = target: Estrogen receptor (Homo sapiens) (UniProt P03372); assay: qHTS assay to identify small molecule antagonists of the estrogen receptor alpha (ER-alpha) signaling pathway using the BG1 cell line in the presence of 0.1 nM 17-beta-estradiol (AID 1259244); also: nearly all actives have a fitted effect of over 50% in size
Estrogen receptor (Homo sapiens), sequence (P03372 whole entry, looked up): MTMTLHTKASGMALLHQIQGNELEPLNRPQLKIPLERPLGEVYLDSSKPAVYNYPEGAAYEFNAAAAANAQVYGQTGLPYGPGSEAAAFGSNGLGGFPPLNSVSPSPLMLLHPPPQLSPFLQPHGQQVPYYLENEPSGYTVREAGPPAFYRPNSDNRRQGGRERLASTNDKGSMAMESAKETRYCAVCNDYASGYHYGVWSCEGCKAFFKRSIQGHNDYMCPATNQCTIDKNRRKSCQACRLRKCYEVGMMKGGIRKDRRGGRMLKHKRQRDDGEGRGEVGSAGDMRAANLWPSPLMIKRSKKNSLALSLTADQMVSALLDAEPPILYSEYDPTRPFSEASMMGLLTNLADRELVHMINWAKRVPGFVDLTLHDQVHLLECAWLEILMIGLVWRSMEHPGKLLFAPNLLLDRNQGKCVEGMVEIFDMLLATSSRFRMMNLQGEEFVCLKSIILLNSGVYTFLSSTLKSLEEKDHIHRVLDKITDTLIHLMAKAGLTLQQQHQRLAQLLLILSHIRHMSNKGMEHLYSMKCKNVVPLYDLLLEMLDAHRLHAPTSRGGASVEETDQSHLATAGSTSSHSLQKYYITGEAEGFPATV
Outline: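 Estradiol at 0.1 nM (final) stimulates the endogenous ER-alpha of VM7Luc4E2 cells carrying an ERE-driven luciferase; compounds are co-incubated 22 h at 37C and luciferase output quantified by luminescence.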

[18] = qHTS assay to identify small molecule phospholipidosis (PLD) inducers (AID 1259344; active = well fitted curve in the direction sought with a large enough effect; an effect the other way counts as inactive or inconclusive)
Outline: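 HepG2 cells on collagen I, attached 4 h at 37 C, were co-treated with compound and LipidTOX Red dye for 24 h at 37 C, then fixed with paraformaldehyde plus Hoechst 33342 and imaged by high-content microscopy for phospholipid accumulation.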

[19] = target: Androgen receptor (Homo sapiens) (UniProt P10275); assay: qHTS assay to identify small molecule antagonists of the androgen receptor (AR) signaling pathway using the MDA cell line in the presence of 0.5 nM R1881 (AID 1259243); also: nearly all actives have a fitted effect of over 50% in size
Androgen receptor (Homo sapiens), sequence (P10275 whole entry, looked up): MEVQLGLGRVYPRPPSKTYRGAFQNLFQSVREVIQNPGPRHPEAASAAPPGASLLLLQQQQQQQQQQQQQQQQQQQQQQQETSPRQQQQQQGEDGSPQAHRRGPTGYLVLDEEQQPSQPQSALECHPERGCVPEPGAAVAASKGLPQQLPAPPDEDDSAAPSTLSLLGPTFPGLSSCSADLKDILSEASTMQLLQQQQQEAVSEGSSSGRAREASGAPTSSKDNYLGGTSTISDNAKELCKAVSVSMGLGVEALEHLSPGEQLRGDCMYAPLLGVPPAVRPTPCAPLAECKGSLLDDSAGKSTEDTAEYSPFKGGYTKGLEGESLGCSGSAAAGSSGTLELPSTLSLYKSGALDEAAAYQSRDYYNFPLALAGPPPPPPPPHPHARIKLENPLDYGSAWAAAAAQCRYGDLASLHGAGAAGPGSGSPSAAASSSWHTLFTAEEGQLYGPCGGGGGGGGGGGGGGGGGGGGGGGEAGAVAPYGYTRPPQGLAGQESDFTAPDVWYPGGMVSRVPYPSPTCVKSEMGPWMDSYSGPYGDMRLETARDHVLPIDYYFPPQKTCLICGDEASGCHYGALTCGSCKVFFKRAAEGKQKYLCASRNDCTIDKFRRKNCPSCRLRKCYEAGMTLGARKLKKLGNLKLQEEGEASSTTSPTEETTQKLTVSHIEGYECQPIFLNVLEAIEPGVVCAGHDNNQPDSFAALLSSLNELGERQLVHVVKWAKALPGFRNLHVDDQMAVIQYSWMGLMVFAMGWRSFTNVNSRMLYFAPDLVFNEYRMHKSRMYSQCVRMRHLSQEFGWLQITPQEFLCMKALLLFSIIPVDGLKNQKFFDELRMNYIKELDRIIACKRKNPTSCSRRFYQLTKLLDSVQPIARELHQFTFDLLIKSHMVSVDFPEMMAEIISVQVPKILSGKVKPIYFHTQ
Outline: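 Reporter cells cultured without CO2 receive test chemicals, then 0.5 nM R1881 final; after 16 hr at 37C, ONE-Glo is added and light output recorded.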

Measured: Potency

CNCCS(=O)(=O)O
inactive: [1] | [2] | [3] | [4] | [5] | [6] | [7] | [8] | [9] | [10] | [11] | [12] | [13] | [14] | [15] | [16]

CCc1occc(=O)c1O
inactive: [1] | [2] | [3] | [4] | [5] | [6] | [8] | [9] | [10] | [12] | [13] | [14] | [15] | [17] | [16]

C=C(C)[C@@H]1CC=C(C)CC1
inactive: [2] | [3] | [4] | [5] | [6] | [7] | [8] | [9] | [10] | [11] | [12] | [13] | [14] | [15] | [17] | [16]

COC(=O)CCCCC(=O)O
inactive: [1] | [3] | [4] | [5] | [7] | [8] | [9] | [10] | [11] | [12] | [13] | [14] | [15] | [17] | [16]

Cc1c(N)cccc1Cl
inactive: [1] | [2] | [3] | [4] | [5] | [7] | [8] | [9] | [10] | [11] | [12] | [13] | [14] | [15] | [17] | [16]

C=CCCCCCCCC
inactive: [1] | [2] | [4] | [5] | [6] | [7] | [8] | [9] | [10] | [11] | [12] | [13] | [14] | [15] | [16]

Cc1cccc(Cl)c1
inactive: [1] | [2] | [3] | [4] | [5] | [6] | [7] | [8] | [9] | [10] | [11] | [12] | [13] | [14] | [15] | [16]

CC(N)CCCC(C)(C)O (stereo not given)
inactive: [1] | [2] | [3] | [4] | [5] | [6] | [8] | [9] | [10] | [11] | [12] | [13] | [14] | [15] | [18] | [16]

C=CCN1C[C@H](C(=O)N(CCCN(C)C)C(=O)NCC)C[C@@H]2c3cccc4[nH]cc(c34)C[C@H]21
inactive: [2] | [3] | [4] | [5] | [6] | [7] | [8] | [9] | [10] | [12] | [13] | [14] | [15] | [17] | [16]

CC(C)C[C@@H]1[C@H](c2ccccc2)OC(=O)N1CCCN1CCCCCC1
inactive: [1] | [2] | [3] | [4] | [5] | [6] | [7] | [8] | [10] | [12] | [13] | [14] | [15] | [19] | [17] | [16]

Fc1ccccc1
inactive: [1] | [2] | [3] | [4] | [5] | [6] | [7] | [8] | [9] | [10] | [11] | [12] | [13] | [14] | [15] | [17] | [16]

O=NN(CCCl)C(=O)NC1CCCCC1
inactive: [2] | [3] | [4] | [5] | [7] | [8] | [9] | [10] | [12] | [13] | [14] | [15] | [18] | [16]

Cc1ccc(C(C)NC(=O)[C@@H](NC(=O)OC(C)C)C(C)C)cc1 (stereo not given in full)
inactive: [1] | [2] | [3] | [4] | [5] | [6] | [7] | [8] | [9] | [10] | [13] | [14] | [15] | [16]

CC(Oc1cc(Cl)ccc1Cl)C(=O)O (stereo not given)
inactive: [1] | [2] | [3] | [4] | [5] | [7] | [8] | [9] | [10] | [11] | [12] | [13] | [14] | [15] | [19] | [16]

CCOc1cccc(N)c1
inactive: [1] | [2] | [3] | [4] | [5] | [7] | [8] | [9] | [10] | [11] | [12] | [13] | [14] | [15] | [17] | [16]

CC(=O)O[Si](C)(OC(C)=O)OC(C)=O
inactive: [1] | [2] | [3] | [4] | [5] | [6] | [7] | [8] | [9] | [10] | [11] | [12] | [13] | [14] | [15] | [16]

CCC(=O)CC
inactive: [1] | [2] | [3] | [4] | [5] | [6] | [7] | [8] | [9] | [10] | [12] | [13] | [14] | [15] | [16]

Cc1ccccc1C(N)=O
inactive: [2] | [3] | [4] | [5] | [6] | [7] | [8] | [9] | [10] | [11] | [12] | [13] | [14] | [15] | [17] | [16]
